Several values for one entry are separate records, joined by “and”; a condition that tells them apart may be missing. Equal values may be shown once. Inconclusive results are not listed. Unmarked numbers belong to inactive results. Activity calls are given as the source filed them. Calls come from the whole dose curve; as a rule, active = well fitted inhibition curve with a large enough effect; inconclusive = small, poorly fitted or top-dose-only effect; inactive = flat fitted curve, though single readings scatter. Residues, ends and D or L forms follow the SMILES beside them. *: point of attachment. Cbz = O=C(OCc1ccccc1)*
biological target: Glutathione peroxidase 1 (Homo sapiens) (UniProt P07203); test: Primary qHTS Assay for Inhibitors of Recombinant Selenoprotein Glutathione Peroxidase 1 (GPX1) (AID 1845191); conditions: recombinant GPX1, GR-coupled NADPH fluorescence, 15 min; series mostly up to 48.8 µM; activity, negative = inhibition: at the top concentration; note: nearly all actives have a fitted effect of over 65% in size
Summary of the method: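 10 nM GPX1 + cpd, 30 min RT; start w/ 1 mM GSH, 0.5 mM cumene hydroperoxide, 0.5 mM NADPH, 100 nM GR, 0.01% BSA; buffer 50 mM Tris-HCl pH 7.5, 2 mM EDTA, 150 mM NaCl; Fl 340/450, 0 & 15 min.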
% is set by controls: 0 for no effect and ±100 for the full control effect; potency is the fitted concentration of half-maximal effect.

Sequence of Glutathione peroxidase 1 (Homo sapiens) (P07203 whole entry, looked up): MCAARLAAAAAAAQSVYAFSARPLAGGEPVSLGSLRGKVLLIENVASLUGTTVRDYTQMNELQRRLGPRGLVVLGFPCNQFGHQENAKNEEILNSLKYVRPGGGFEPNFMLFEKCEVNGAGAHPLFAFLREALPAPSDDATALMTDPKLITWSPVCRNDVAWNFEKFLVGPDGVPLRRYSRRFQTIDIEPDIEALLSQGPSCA

| Compound | activity, negative = inhibition | outcome | Potency |
| --- | --- | --- | --- |
| Nc1nc2ccc(Cl)cc2c2nc(-c3ccco3)nn12 | -9.57% |  |  |
| C#CC(N)CCC(=O)O (stereo not drawn) |  | inactive |  |
| [Li+] |  | inactive |  |
| COc1ccccc1N1CCN(CCCCNC(=O)c2ccc3ccccc3c2)CC1 | -7.65% |  |  |
| Nc1ccc(N2C(=O)c3ccccc3C2=O)c(Cl)c1 | 2.7% |  |  |
| O=C(O)c1ccccc1Nc1cccc(OCc2ccc3ccccc3n2)c1 | -6.98% |  |  |
| CC(C)NCC(O)COc1ccc(CC(N)=O)cc1 (stereo not drawn) | -3.88% |  |  |
| COc1ccc(-c2cc3ncc(C)n3c(Nc3ncccc3C(N)=O)n2)cc1OC |  | inactive |  |
| CC(N)=O | 3.68% |  |  |
| CCOC(=O)C12CC1/C(=N/O)c1ccccc1O2 (stereo not drawn) | 1.96% |  |  |
| CCCCCCC/C=C\CCCCCCCCC(=O)O | -21.2% |  |  |
| Nn1nnc2ccccc21 |  | inactive |  |
| CCCCCCCCCCC/C=C\C(C)(C)/C=C\CCCC(=O)O | 1.66% |  |  |
| NC(=O)c1cc[n+](CC2=C(C(=O)O)N3C(=O)[C@@H](NC(=O)[C@@H](c4ccccc4)S(=O)(=O)[O-])[C@H]3SC2)cc1 |  |  | 4.53 µM (active) and 28.2 µM (active) |
| CCCCCCCC/C=C\CCCCCCCC(=O)NCCc1ccc(O)c(O)c1 | -27.4% |  |  |
| O[Si](CCCN1CCCCC1)(c1ccc(F)cc1)C1CCCCC1 (stereo not drawn) | 4.16% |  |  |
| O=C1C2C=CC=CC2=NC(=S)N1CCN1CCC(=C(c2ccc(F)cc2)c2ccc(F)cc2)CC1 (stereo not drawn) | 1.21% |  |  |
| CSC(=N)N | -4.23% |  |  |
| O=C(O)c1cc2cc(F)ccc2[nH]1 |  | inactive |  |

| Compound | activity, negative = inhibition | outcome | Potency |
| --- | --- | --- | --- |
| CC(C)[C@H](NC(=O)OCc1ccccc1)C(=O)N[C@H](C=O)Cc1ccccc1 (Cbz-Val-Phe-aldehyde) | -3.52% |  |  |
| N[C@H](C(=O)O)c1cc(O)cc(O)c1 | -7.36% |  |  |
| CCc1ccc2c(-c3cccc(Cl)c3)nc(=O)n(CC)c2n1 | -25.1% |  |  |
| Nc1ncnc2c1ncn2C1CCCO1 (stereo not drawn) |  | inactive |  |
| CCN(CC)CCOC(=O)c1cc(Cl)c(N)cc1OC | -10.7% |  |  |
| c1ccc2c(c1)CC(N1CCN(c3cccc4c3OCCO4)CC1)C2 |  | inactive |  |
| O=c1cc(O)cc(/C=C/c2ccc(O)c(O)c2)o1 |  | inactive |  |
| c1ccc(C(NCCNC(c2ccccc2)c2ccccc2)c2ccccc2)cc1 |  | inactive |  |
| CC[N+](CC)(CC)CC(=O)Nc1c(C)cccc1C | 4.28% |  |  |
| COc1ccc(NC(=O)c2ccc(-c3ccc(-c4noc(C)n4)cc3C)cc2)cc1N1CCN(C)CC1 |  | inactive |  |
| C#CCn1c(=O)c2c(ncn2C)n(C)c1=O | -15.9% |  |  |
| CC(C)(C)NCC(O)COc1cccc2[nH]c(=O)[nH]c12 (stereo not drawn) |  | inactive |  |
| NOCC(=O)O | -5.36% |  |  |
| CNc1ncnc2c1ncn2[C@H]1C[C@H](OP(=O)(O)O)[C@@H](COP(=O)(O)O)O1 | -10.6% |  |  |
| N[C@@H](Cc1ccc(F)cc1)C(=O)O | 0.799% |  |  |
| COc1ccc2c(c1)c(CC(=O)O)c(C)n2Cc1ccc(Cl)cc1 |  | inactive |  |
| O=[N+]([O-])c1cccc2cn[nH]c12 | 3.1% |  |  |
| COC(=O)C(C)(N)Cc1ccc(O)cc1 (stereo not drawn) |  | inactive |  |
| NC[C@@H]1O[C@H](c2ccccc2)Cc2c1ccc(O)c2O | -9.87% |  |  |

Source: PubChem BioAssay (NCATS)
